Results filed as inconclusive are left out. Entries that show only a call come without a potency. Calls of active or inactive are those of the source. Calls come from the whole dose curve; as a rule, active = well fitted inhibition curve with a large enough effect; inconclusive = small, poorly fitted or top-dose-only effect, or effect the other way; inactive = flat fitted curve, though single readings scatter.

A short description of this test: VP16 selectivity assay for inhibitors of ROR gamma transcriptional activity. To be noted: Drosophila Schneider Gal4-VP16 UAS-luciferase reporter, 20 h; series mostly up to 92.2 µM. From the text:
NIH Molecular Libraries Probe Production Network [MLPCN] NIH Chemical Genomics Center [NCGC] MLPCN Grant: R03 DA026211-01 Assay Provider: Dan Littman, New York University Assay Overview: The retinoic acid-related orphan receptor (ROR) gamma is a transcription factor that has a central role in the differentiation of Th17 cells, a subset of T helper cells that secrete the inflammatory cytokines IL-17, IL-17F, and IL-22. Th17 cells have been implicated in graft versus host disease, autoimmune disease and asthma. ROR gamma is induced in naive T helper cells in the presence of TGF-beta combined with IL-6, IL-21, or IL-23, and thereafter directs the expression of the Th17 lineage cytokines. To identify nonspecific inhibitors, a Drosophila Schneider cell line was stably transfected with two vectors: a gene expressing a fusion of the Gal4 DNA binding domain and VP16 transactivation domain under the control of the metallothionine promoter and a Photinus luciferase reporter regulated by the Gal4 binding site enhancer, UAS. […] Small molecule inhibitors that inhibit components common to the RORgt and VP16 assays, such as the Gal4 DNA binding domain or the UAS luciferase reporter, will be active in both assays and thus scored as nonspecific.
Assay Protocol Summary: For screening, 600 cells in 4 uL/well were dispensed into white solid 1536-well plates (Grenier) using a solenoid-based dispenser. Following transfer of 23 nL compound or DMSO vehicle by a pin tool, the plates were incubated 1 hr at ambient temperature, and 1 uL/well copper sulfate (700 uM final concentration) was added. The plates were centrifuged 15 s at 1000 RPM and incubated 20 hr at ambient temperature. After addition of 1.5 uL Photinus luciferase detection reagent, the plates were incubated 10 min at ambient temperature and then read by an ViewLux (Perkin Elmer) to detect luminescence.
(In general: Reporter assays use an easily measured gene product as a stand-in for the process of interest.)
On to `O=C(NC(=S)Nc1nc(-c2ccccc2)cs1)c1cccnc1`, for which the Potency is 25.7 µM (active). On to `COc1cc(O)c(C(CC(=O)N2CCCC(C)C2)c2cccc3ccccc23)c(OC)c1` (stereo not given), for which the Potency entry was “inactive”. With `COc1ccc2nc(NNC(=O)COc3ccccc3)sc2c1` the figure was 6.45 µM (active); with `Cc1ccc(-c2cn(-c3ccccc3)c3[n+]2CCCS3)cc1`, 10.2 µM (active); with `COc1cc(O)c(C(CC(=O)N2CCOCC2)c2ccc3c(c2)OCO3)c(OC)c1` (stereo not given), “inactive”. With `Cc1nn(-c2cc(C)c3ccccc3n2)c2c1C1C(C2)C1(C)C` (stereo not given), the Potency is 22.9 µM (active). `CC1CCCN(C(=O)CC(c2ccc3c(c2)OCO3)c2c(O)cccc2Cl)C1` (stereo not given): the Potency is 40.7 µM (active). For `CCn1cc(C(=O)O)c(=O)c2cnc(N3CCN(C(=S)NC(=O)c4ccccc4)CC3)nc21`, the Potency is 20.4 µM (active). In the case of `COc1cc(O)c(C(CC(=O)N2CCC[C@@H](C)C2)c2ccc3c(c2)OCO3)c(OC)c1` (stereo not given in full), the Potency entry is “inactive”. Under `COc1ccc(C(CC(=O)N2CCCC(C)C2)c2c(O)cc(OC)cc2OC)c(OC)c1` (stereo not given) stands “inactive”; under `Cc1cc(C)n(-c2nc(SCC(=O)O)c3c4c(sc3n2)CCCC4)n1`, 16.2 µM (active). With `CC(C)(C)c1ccc([S+](=O)([O-])Nc2ccccc2C(O)(C(F)(F)F)C(F)(F)F)cc1` the figure was 11.5 µM (active); with `COc1cc(OC)c(C(CC(=O)N2CCCC(C)C2)c2ccc3c(c2)OCO3)c(OCc2ccccc2)c1` (stereo not given), 12.9 µM (active); with `COc1cc(O)c([C@H](CC(=O)N2CC(C)CC(C)C2)c2ccc3c(c2)OCO3)c(OC)c1` (stereo not given in full), “inactive”.

`COc1cc(O)c(C(CC(=O)N2CCCC(c3nc4ccccc4o3)C2)c2ccc3c(c2)OCO3)c(OC)c1` (stereo not given): the Potency result is “inactive”. With `COc1cc(O)c(C(CC(=O)N2CCc3ccccc32)c2ccc3c(c2)OCO3)c(OC)c1` (stereo not given) the entry was “inactive”; with `COCC1CCCN(C(=O)CC(c2ccc3c(c2)OCO3)c2c(O)cc(OC)cc2OC)C1` (stereo not given), “inactive”; with `c1ccc(Cn2c(-c3ccccc3)c[n+]3c2SCCC3)cc1`, 45.7 µM (active). Take `CCN(CC)c1ccc(/C=N/n2c(-c3ccccc3Br)n[nH]c2=S)cc1`: the Potency is 2.04 µM (active). Under `C#CCOc1cc(OC)cc(OC)c1C(CC(=O)N1CCCC(C)C1)c1ccc2c(c1)OCO2` (stereo not given) stands 45.7 µM (active); under `CCCCNC(=O)CC(c1ccc2c(c1)OCO2)c1c(O)cc(OC)cc1OC` (stereo not given), “inactive”; under `C[C@H]1O[C@@H](O[C@H]2[C@@H](O)C[C@@H](O[C@H]3[C@@H](O)C[C@H](O[C@H]4CC[C@@]5(C)[C@H](CC[C@@H]6[C@@H]5CC[C@]5(C)[C@@H](C7=CC(=O)OC7)CC[C@]65O)C4)O[C@@H]3C)O[C@@H]2C)C[C@H](O)[C@@H]1O`, “inactive”. With `CCOC(=O)C1CCN(CC(=O)Nc2cc(C)nn2-c2nc3ccccc3s2)CC1` the figure was 22.9 µM (active). Under `CCOc1ccc(O)c(C(CC(=O)N2CCCC(C)C2)c2ccc3c(c2)OCO3)c1` (stereo not given) stands “inactive”; under `COc1cc(O)c(C(CC(=O)N2CC(C)CC(C)C2)c2ccc(O)cc2)c(OC)c1` (stereo not given), “inactive”. For the compound `COc1cc(O)c(C(CC(=O)N2CC(C)NC(C)C2)c2ccc3c(c2)OCO3)c(OC)c1` (stereo not given), the Potency result was “inactive”. Under `COc1cc(O)c(C(CC(=O)N2CCCC(C(=O)N3CCCCC3)C2)c2ccc3c(c2)OCO3)c(OC)c1` (stereo not given) stands “inactive”; under `CC(C)[C@H](NC(=O)C1CCN(C(=O)[C@@H]2CCCN2C(=O)OC(C)(C)C)CC1)C(=O)NCc1ccc(F)cc1`, “inactive”. As for `COc1cc(O)c(C(CC(=O)N2CCCC(C#N)C2)c2ccc3c(c2)OCO3)c(OC)c1` (stereo not given), the Potency result was “inactive”. Under `COc1ccc(-c2c[n+]3c(n2-c2ccc(C)cc2)CCCCC3)cc1` stands 5.12 µM (active).

`COc1cc(O)c(C(CC(=O)N2CCCC(CO)C2)c2ccc3c(c2)OCO3)c(OC)c1` (stereo not given): the Potency result was “inactive”. For `Cc1ccc(C)c(/C=N/n2cc(-c3ccccc3)[nH]c2=S)c1`, the Potency is 20.4 µM (active). With `CC(C)(C)c1ccc(-c2noc(CCC(=O)Nc3cccnc3)n2)cc1` the figure was 2.04 µM (active); with `COc1cc(C)nc(-n2nc(C)cc2OC)n1`, 14.4 µM (active); with `CCC(=O)C1CCCN(C(=O)CC(c2ccc3c(c2)OCO3)c2c(O)cc(OC)cc2OC)C1` (stereo not given), “inactive”. Under `COc1cc(O)c(C(CC(=O)N2CCCC(COc3ccc(F)cc3)C2)c2ccc3c(c2)OCO3)c(OC)c1` (stereo not given) stands “inactive”; under `C=C1Nc2c(-c3ccc(F)cc3)cnn2C(N)=C1c1ccccc1`, 0.288 µM (active); under `Cc1ccc(OCCCC(=O)Nc2nc3ccccc3[nH]2)cc1`, 18.2 µM (active). Consider `COc1cc(O)c(C(CC(=O)N2CC(C)OC(C)C2)c2ccc3c(c2)OCO3)c(OC)c1` (stereo not given), for which the Potency entry was “inactive”. Consider `COc1cc(O)c(CCC(=O)N2CCCC(C)C2)c(OC)c1` (stereo not given), for which the Potency entry was “inactive”.

(Values after PubChem BioAssay AID489036 (National Center for Advancing Translational Sciences (NCATS), 2010).)
